In PubChem BioAssay (EPA / NIEHS):
Active and inactive are the calls of the source. How the source made its calls: active means hit-call score of the fitted dose curve at least 0.9, where 1 is the maximum; inactive means score below 0.9.

Tests used:
[1] = ATG_CRE_CIS: Attagene CIS-FACTORIAL HepG2 Assay for human cAMP Responsive Element (CRE) binding protein 3 (AID 2282926); conditions: HepG2 CRE cis-reporter, Attagene multiplexed mRNA; actives raise or lower the signal
How it was run: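 Capillary electrophoresis of 6-FAM-labelled, HpaI-digested PCR products quantified reporter transcripts. These came from HepG2 transiently transfected with cis-element reporters and exposed to test chemicals for 24 hours, with DMSO defining baseline activity.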

[2] = biological target: CCAAT/enhancer-binding protein beta (Homo sapiens) (UniProt P17676); experiment: ATG_C_EBP_CIS: Attagene CIS-FACTORIAL HepG2 Assay for human CCAAT/Enhancer Binding Protein (C/EBP) beta (AID 2282927); conditions: HepG2 Attagene cis-factorial transcription factor reporter; actives raise or lower the signal
CCAAT/enhancer-binding protein beta (Homo sapiens), sequence (P17676 whole entry, looked up): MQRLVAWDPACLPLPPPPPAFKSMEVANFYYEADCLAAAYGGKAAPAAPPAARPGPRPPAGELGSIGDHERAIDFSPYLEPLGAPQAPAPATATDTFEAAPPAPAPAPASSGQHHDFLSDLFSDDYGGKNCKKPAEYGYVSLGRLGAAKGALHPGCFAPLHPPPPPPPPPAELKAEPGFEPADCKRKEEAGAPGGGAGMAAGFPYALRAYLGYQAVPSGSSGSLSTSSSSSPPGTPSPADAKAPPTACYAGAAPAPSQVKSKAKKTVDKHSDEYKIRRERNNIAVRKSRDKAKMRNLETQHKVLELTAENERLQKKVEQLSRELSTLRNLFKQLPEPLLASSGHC
How it was run: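 HepG2 transiently transfected with multiplexed reporter units under cis-regulatory promoters reporting endogenous C/EBPb activity. After 24 h exposure, reporter mRNA assayed by RT-PCR, fluorescent labelling, HpaI digestion and capillary electrophoresis; bidirectional fitting versus DMSO.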

[3] = ATG_CMV_CIS: Attagene CIS-FACTORIAL HepG2 Assay for human CMV (Internal Marker) (AID 2282928); conditions: HepG2 CMV promoter reporter, transcription factor profiling; actives raise or lower the signal;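 further: endpoint acts as a background internal control marker rather than a target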
How it was run: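 Reporter transcripts from transfected HepG2 cells are isolated after 24 h of chemical dosing, reverse-transcribed and amplified. Fragments labeled with 6-FAM are cut with HpaI and quantified by capillary electrophoresis; DMSO defines baseline.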

[4] = ATG_DR4_LXR_CIS: Attagene CIS-FACTORIAL HepG2 Assay for human Liver X Receptor (LXR), DR4 submotif (AID 2282929); conditions: HepG2 Attagene DR4 cis-reporter, mRNA transcription; actives raise or lower the signal
How it was run: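 Transiently transfected HepG2 liver cells; cis-regulated reporters; 24 h dosing. RT-PCR plus CE read-out of reporter mRNA. DMSO baseline, bidirectional curve fitting.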

[5] = biological target: Aryl hydrocarbon receptor (Homo sapiens) (UniProt P35869); experiment: ATG_Ahr_CIS: Attagene CIS-FACTORIAL HepG2 Assay for human Aryl Hydrocarbon Receptor (Ahr) (AID 2282930); conditions: HepG2 AhR cis-factorial reporter transcription; actives raise or lower the signal
Aryl hydrocarbon receptor (Homo sapiens), sequence (P35869 whole entry, looked up): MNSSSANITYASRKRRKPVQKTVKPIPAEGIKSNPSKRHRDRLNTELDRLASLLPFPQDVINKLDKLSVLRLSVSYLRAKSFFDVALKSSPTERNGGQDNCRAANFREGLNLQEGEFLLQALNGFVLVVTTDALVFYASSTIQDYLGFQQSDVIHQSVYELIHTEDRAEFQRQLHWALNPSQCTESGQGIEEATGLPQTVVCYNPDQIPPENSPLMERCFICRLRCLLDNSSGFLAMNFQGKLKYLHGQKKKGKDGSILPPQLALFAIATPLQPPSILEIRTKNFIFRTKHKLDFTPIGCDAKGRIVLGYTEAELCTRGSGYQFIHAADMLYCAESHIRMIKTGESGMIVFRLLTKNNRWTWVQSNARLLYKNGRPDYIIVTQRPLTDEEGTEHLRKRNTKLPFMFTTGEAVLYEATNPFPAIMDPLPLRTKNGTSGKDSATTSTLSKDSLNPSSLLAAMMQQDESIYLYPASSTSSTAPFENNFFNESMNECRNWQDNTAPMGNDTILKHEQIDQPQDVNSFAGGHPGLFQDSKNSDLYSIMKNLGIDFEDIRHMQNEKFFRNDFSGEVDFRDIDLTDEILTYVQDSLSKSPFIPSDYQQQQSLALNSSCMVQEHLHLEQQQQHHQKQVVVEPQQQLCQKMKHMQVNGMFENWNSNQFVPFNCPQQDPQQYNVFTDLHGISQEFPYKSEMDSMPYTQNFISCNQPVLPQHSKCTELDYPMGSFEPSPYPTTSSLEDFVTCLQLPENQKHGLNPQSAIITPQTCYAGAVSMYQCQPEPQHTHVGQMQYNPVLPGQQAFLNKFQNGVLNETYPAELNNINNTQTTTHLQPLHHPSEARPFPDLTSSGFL
How it was run: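 HepG2 cells transiently transfected with cis-element-driven multiplexed reporter units; endogenous AhR activity read as reporter mRNA 24 h after dosing, via RT-PCR, 6-FAM labelling, HpaI digestion and capillary electrophoresis. Bidirectional fit relative to DMSO.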

[6] = ATG_AP_1_CIS: Attagene CIS-FACTORIAL HepG2 Assay for human Activator Protein 1 (AP-1) (AID 2282931); conditions: HepG2 Attagene cis-factorial AP-1 reporter mRNA; actives raise or lower the signal
How it was run: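 We transfected HepG2 cells transiently with a set of cis-regulated reporter transcription units, dosed them for 24 h, and quantified reporter mRNA via RT-PCR and capillary electrophoresis, scoring gain or loss of signal relative to DMSO.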

[7] = ATG_AP_2_CIS: Attagene CIS-FACTORIAL HepG2 Assay for human Activator Protein 2 (AP-2) (AID 2282932); conditions: HepG2 AP-2 cis-reporter, Attagene transcription factor profiling; actives raise or lower the signal
How it was run: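 Liver-derived HepG2 line, cis-reporter system measuring endogenous factors; 24 h dosing; reporter mRNA detected by fluorescent RT-PCR and capillary electrophoresis.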

[8] = ATG_BRE_CIS: Attagene CIS-FACTORIAL HepG2 Assay for human Bone Morphogenetic Protein (BMP) Response Element (BRE) (AID 2282933); conditions: HepG2 BMP response element reporter, Attagene transcription factor profiling; actives raise or lower the signal
How it was run: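 HepG2 cells transiently transfected with multiplexed cis-element reporter units were dosed with chemical for 24 h. Reporter mRNA was measured by RT-PCR with fluorescent labelling, HpaI digestion and capillary electrophoresis; bidirectional fitting relative to DMSO.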

[9] = biological target: Retinoic acid receptor alpha (Homo sapiens) (UniProt P10276); experiment: ATG_DR5_RAR_CIS: Attagene CIS-FACTORIAL HepG2 Assay for human Retinoic Acid Receptor Alpha (RARE), DR5 submotif (AID 2282934); conditions: HepG2 Attagene cis-factorial RARE DR5 reporter, mRNA; actives raise or lower the signal
Retinoic acid receptor alpha (Homo sapiens), sequence (P10276 whole entry, looked up): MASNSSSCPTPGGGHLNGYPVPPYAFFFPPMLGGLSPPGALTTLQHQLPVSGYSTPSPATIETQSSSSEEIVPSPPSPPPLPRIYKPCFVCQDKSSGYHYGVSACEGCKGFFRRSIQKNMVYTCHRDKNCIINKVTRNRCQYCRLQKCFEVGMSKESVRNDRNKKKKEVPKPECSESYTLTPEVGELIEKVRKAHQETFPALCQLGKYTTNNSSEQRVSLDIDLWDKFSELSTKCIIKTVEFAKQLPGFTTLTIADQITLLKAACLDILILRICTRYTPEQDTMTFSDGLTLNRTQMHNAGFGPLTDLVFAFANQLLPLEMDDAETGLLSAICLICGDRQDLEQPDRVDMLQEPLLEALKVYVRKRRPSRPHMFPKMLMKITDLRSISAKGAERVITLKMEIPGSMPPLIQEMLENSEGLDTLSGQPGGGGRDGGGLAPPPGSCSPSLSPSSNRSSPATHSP
How it was run: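 HepG2 cells transiently transfected with multiplexed reporter units; DR5 cis-element drives reporter through endogenous transcription factors. After 24 h dosing, reporter mRNA quantified by RT-PCR, fluorescent labeling, HpaI digestion and capillary electrophoresis; bidirectional fitting versus DMSO.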

[10] = biological target: Transcription factor E2F1 (Homo sapiens) (UniProt Q01094); experiment: ATG_E2F_CIS: Attagene CIS-FACTORIAL HepG2 Assay for human E2F Transcription Factor 1 (AID 2282935); conditions: HepG2 Attagene cis-reporter, E2F reporter RNA transcripts; actives raise or lower the signal
Transcription factor E2F1 (Homo sapiens), sequence (Q01094 whole entry, looked up): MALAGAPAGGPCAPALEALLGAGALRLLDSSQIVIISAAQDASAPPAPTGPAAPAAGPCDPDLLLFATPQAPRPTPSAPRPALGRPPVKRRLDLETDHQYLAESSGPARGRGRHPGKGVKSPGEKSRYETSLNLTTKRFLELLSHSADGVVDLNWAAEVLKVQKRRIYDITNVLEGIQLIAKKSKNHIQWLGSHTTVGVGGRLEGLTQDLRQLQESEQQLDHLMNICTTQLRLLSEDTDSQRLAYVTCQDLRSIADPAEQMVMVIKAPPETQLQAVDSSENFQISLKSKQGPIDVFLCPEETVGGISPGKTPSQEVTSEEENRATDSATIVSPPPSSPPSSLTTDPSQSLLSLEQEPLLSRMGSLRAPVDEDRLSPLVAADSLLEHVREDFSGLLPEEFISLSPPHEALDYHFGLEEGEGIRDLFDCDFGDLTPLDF
How it was run: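 Liver-derived HepG2 cells expressing transfected promoter-driven reporter units received test chemical for 24 hours. Signal gains or losses were fitted bidirectionally against DMSO.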

[11] = ATG_E_Box_CIS: Attagene CIS-FACTORIAL HepG2 Assay for human Enhancer Box (E-box) (AID 2282936); conditions: HepG2 E-box cis-reporter transcription, actives raise or lower the signal
How it was run: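 In this cell-based setup, HepG2 cells bearing transfected promoter-driven reporter units were exposed to chemicals for 24 h; reporter transcripts were amplified, 6-FAM-labelled, cut with HpaI and sized by capillary electrophoresis.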

[12] = ATG_M_61_CIS: Attagene CIS-FACTORIAL HepG2 Assay for M61 Transcription Factor (Internal Marker) (AID 2282937); conditions: HepG2 Attagene CIS-FACTORIAL M61 internal marker reporter; actives raise or lower the signal
How it was run: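 Multiplexed reporter mRNA assay, HepG2 human hepatoma cells, 24 h treatment. Signal: FAM-labelled, HpaI-digested RT-PCR fragments by CE. Fit: bidirectional, baseline DMSO.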

[13] = ATG_EGR_CIS: Attagene CIS-FACTORIAL HepG2 Assay for human Early Growth Response 1 (EGR1) (AID 2282938); conditions: HepG2 Attagene CIS-FACTORIAL EGR reporter mRNA; actives raise or lower the signal
How it was run: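 Multiplexed cis-reporter system in human hepatoma HepG2 cells, transiently transfected. Cells are dosed for 24 h; reporter transcripts are amplified, fluorescently tagged and sized by capillary electrophoresis, with DMSO as negative control.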

[14] = ATG_M_19_CIS: Attagene CIS-FACTORIAL HepG2 Assay for M19 Transcription Factor (Internal Marker) (AID 2282939); conditions: HepG2 Attagene CIS-FACTORIAL M19 internal marker reporter; actives raise or lower the signal
How it was run: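 HepG2 cells transiently transfected with cis-regulated multiple reporter transcription units were dosed for 24 h; reporter mRNA was quantified by RT-PCR, 6-FAM primer-extension labelling, HpaI digestion and capillary electrophoresis, with bidirectional fitting against DMSO baseline.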

[15] = ATG_ERE_CIS: Attagene CIS-FACTORIAL HepG2 Assay for Estrogen Response Element (ERE) (AID 2282940); conditions: HepG2 ERE cis-reporter, Attagene RNA transcript; actives raise or lower the signal
How it was run: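 HepG2 cells transiently transfected with cis-promoter-driven multiplexed reporter transcription units report endogenous TF activity. After 24 h compound exposure, reporter mRNA is quantified by RT-PCR with capillary electrophoresis fluorescence; bidirectional fitting versus DMSO baseline.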

[16] = ATG_Ets_CIS: Attagene CIS-FACTORIAL HepG2 Assay for human Erythroblast Transformation Specific (ETS) (AID 2282941); conditions: HepG2 ETS cis-reporter transcription, actives raise or lower the signal
How it was run: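 Bidirectional fit versus DMSO of reporter mRNA signal, detected by RT-PCR and capillary electrophoresis in HepG2 cells transiently transfected with cis-element reporters and dosed 24 h.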

[17] = biological target: Hepatocyte nuclear factor 3-beta (Homo sapiens) (UniProt Q9Y261); experiment: ATG_FoxA2_CIS: Attagene CIS-FACTORIAL HepG2 Assay for human Forkhead box A2 (FOXA2) (AID 2282942); conditions: HepG2 cis-reporter transcription factor activity, 24 h; actives raise or lower the signal
Hepatocyte nuclear factor 3-beta (Homo sapiens), sequence (Q9Y261 whole entry, looked up): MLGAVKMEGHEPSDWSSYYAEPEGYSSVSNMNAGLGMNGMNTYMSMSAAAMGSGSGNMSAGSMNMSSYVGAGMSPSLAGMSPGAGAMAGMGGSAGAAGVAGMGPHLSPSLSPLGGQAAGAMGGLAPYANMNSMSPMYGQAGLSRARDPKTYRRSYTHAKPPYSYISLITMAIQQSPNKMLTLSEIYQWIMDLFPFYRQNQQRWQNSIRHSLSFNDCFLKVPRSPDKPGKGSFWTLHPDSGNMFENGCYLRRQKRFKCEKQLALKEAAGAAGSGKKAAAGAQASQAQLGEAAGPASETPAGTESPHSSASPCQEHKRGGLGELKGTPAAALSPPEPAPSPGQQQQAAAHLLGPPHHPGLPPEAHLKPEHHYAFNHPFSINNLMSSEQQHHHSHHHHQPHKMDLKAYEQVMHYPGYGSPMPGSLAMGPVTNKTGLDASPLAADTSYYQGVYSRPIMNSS
How it was run: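 Multiplexed cis-element reporter assay in transiently transfected HepG2. Twenty-four hours post-dosing, RNA was reverse-transcribed, amplified, FAM-labelled, HpaI-digested and separated by CE. Activity gain or loss relative to DMSO.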

[18] = ATG_FoxO_CIS: Attagene CIS-FACTORIAL HepG2 Assay for human Forkhead box O (FoxO) (AID 2282943); conditions: HepG2 Attagene cis-reporter, FoxO element, mRNA; actives raise or lower the signal
How it was run: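 HepG2 cells transiently transfected with cis-element-driven reporter units report endogenous FoxO activity. After 24 h chemical exposure, reporter mRNA quantified by RT-PCR, fluorescent labeling, HpaI digestion and capillary electrophoresis; bidirectional fit versus DMSO.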

[19] = ATG_GLI_CIS: Attagene CIS-FACTORIAL HepG2 Assay for human Zinc Finger Protein GLI1 (AID 2282945); conditions: HepG2, Attagene cis-factorial reporter mRNA, GLI element; actives raise or lower the signal
How it was run: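 Transiently transfected HepG2 cells report endogenous transcription factor activity via cis-element-driven reporter units. After 24 h compound exposure, reporter mRNA was measured by RT-PCR with capillary electrophoresis; bidirectional fitting against DMSO baseline.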

[20] = ATG_GATA_CIS: Attagene CIS-FACTORIAL HepG2 Assay for human GATA Binding Protein (AID 2282944); conditions: HepG2 GATA cis-element reporter, Attagene multiplex mRNA; actives raise or lower the signal
How it was run: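 HepG2 cells transiently transfected with multiplexed cis-element reporter units reflecting endogenous transcription factor activity; reporter mRNA measured after 24 h dosing by RT-PCR, 6-FAM labeling, HpaI digestion and capillary electrophoresis. Bidirectional fitting versus DMSO baseline.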

Measured: AC50

OCC(O)c1ccccc1 (configuration not stated)
not listed: [20]
inactive: all other assays above

CCCC(=O)c1ccccc1
not listed: [15]
inactive: all other assays above

CC(C)(C)OC(=O)c1ccc(O)cc1
active: [6] 70.1 µM
not listed: [15]
inactive: all other assays above

CCCCCCCCN1CCCC1=O
active: [1] 151 µM
not listed: [15]
inactive: all other assays above

O=CCc1ccccc1
not listed: [15]
inactive: all other assays above

CCC(Cl)C(Cl)C(Cl)CC(Cl)C(Cl)C(C)Cl (configuration not stated)
active: [3] 47.7 µM | [4] 9.99 µM | [6] 55.7 µM | [8] 116 µM | [11] 83.9 µM
not listed: [15]
inactive: all other assays above

COC(C)(C)CCO
not listed: [15]
inactive: all other assays above

CC1(C)O[C@@H]2C[C@H]3[C@@H]4CCC5=CC(=O)C=C[C@]5(C)[C@@]4(F)[C@@H](O)C[C@]3(C)[C@]2(C(=O)CO)O1
active: [5] 0.082 µM
not listed: [15]
inactive: all other assays above
